# Measured potencies and affinities stand elsewhere. Results filed as inconclusive are left out. Values without a mark were called inactive. No rule for the calls is given here.
# Assay: cytotoxicity in NIH-3T3 fibroblasts, dose response, cytotoxicity control for antifungal drug resistance project, cell-based, Alamar Blue, fluconazole, dry powder (AID 488809)
# Conditions: NIH-3T3 fibroblasts + fluconazole, Alamar Blue viability, 48 h; series mostly up to 26 µM; activity change, negative = toxicity: at the top concentration
row,Structure (SMILES),"activity change, negative = toxicity [%]"
1,CCOC(=O)c1c2ccccc2nn1Cc1ccc(Cl)cc1,-15.4
2,O=C(Cn1c2ccccc2c2nc3n(c(=O)c21)CCS3)N1CCCC1,-31.6
3,COC(=O)Cn1nc(-c2ccc(C)cc2)c2ccccc21,-25.3
4,COc1ccc(OC)c2c(C)cc(N3CCN(C(=O)c4ccc(Cl)cc4)CC3)nc12,-28.7
5,CNC(=O)Cn1nc(-c2ccccc2)c2ccccc21,-27.9
